Among the data in the OligoGym collection are sensor-assay potency score (higher = more potent) values, retold here.

What all share (experiment): pooled miR-30 sensor sort-seq; sequence = guide strand
Holding throughout (settings): shRNA

The target of assay [1] is SNRNP70.
In assay [2] the target is SNN.
For assay [3], the target named is SNCG.
Assay [4] concerns the target SNRNP200.
Assay [5] has as its target SNX29.
Assay [6] has as its target SQRDL.
For assay [7], the target named is SRCRB4D.
In assay [8] the target is SRCAP.
The target in assay [9] is SRC.
Note: reference of the scale not given here.

The sequence TAGCGGGAGGTGTCATCGCGGC returned a sensor-assay potency score (higher = more potent) in [1] of -0.939.

With TACACCTCAAACTCTCTCCGGA, the sensor-assay potency score (higher = more potent) in [1] came out at 0.28.

In [2], TTACAGTAGTAGCTCCATCAAA yielded a sensor-assay potency score (higher = more potent) of -1.39.

With TGCTTGGTCTTTTCCACCGCAC, in [3], the sensor-assay potency score (higher = more potent) was -1.01.

TTGCGCACCACCCCGGAGGTGA came in with a sensor-assay potency score (higher = more potent) in [3] of -1.19.

For the sequence TAAGCTCTGTCTCCACTTCTTG, the sensor-assay potency score (higher = more potent) in [1] was -0.943.

TTTCATTCTTTAGAACAGCTAG had a sensor-assay potency score (higher = more potent) in assay [4] of 0.0872.

In turn, AATGAGGATGACGATGACTGTG gave a sensor-assay potency score (higher = more potent) in assay [2] of -0.905.

The sequence TTCTTGAAGAAATCCTTCTTGG came in with a sensor-assay potency score (higher = more potent) in assay [4] of -0.674.

Take TTCATGTGGCAGTTTCTCCAGG: the sensor-assay potency score (higher = more potent) in [1] is -0.18.

Turning to TTGATAGGTCCGTACACCTCAA, the sensor-assay potency score (higher = more potent) in assay [1] was -0.456.

For the sequence TTGCAGAAGAACGTTGATCTTA, the sensor-assay potency score (higher = more potent) in [4] is -0.0878.

Turning to TTGGATGCCACACCCTCCTGTT, in [3], the sensor-assay potency score (higher = more potent) is -1.09.

In assay [4], TGCACTGACAACTCCAACTTGG returned a sensor-assay potency score (higher = more potent) of -0.38.

With TTGGCCTTTCTCTCCACGCACG, the sensor-assay potency score (higher = more potent) in assay [2] was -1.27.

Turning to TGGTCTTTTCCACCGCACCCAC, in assay [3], the sensor-assay potency score (higher = more potent) is -1.77.

With AATCTTCTTGCCATCTGCGTGT, the sensor-assay potency score (higher = more potent) in [1] was -0.116.

Sequence AATATCGCTCGCATCAACCGGC returned a sensor-assay potency score (higher = more potent) in assay [4] of 0.041.

Sequence TGTAATGAGGTGCTCGTCCTGG showed a sensor-assay potency score (higher = more potent) in [4] of -0.352.

In the case of TACAGTGTTAAACACCTGGGTC, the sensor-assay potency score (higher = more potent) in assay [4] is -1.05.

TCCTCTGACTGGCTGATGCGCT yielded a sensor-assay potency score (higher = more potent) in assay [2] of -1.54.

Turning to TATCTTGGTAAAGACTCTCAAA, the sensor-assay potency score (higher = more potent) in assay [4] is -1.23.

On to TGACTGGCTGATGCGCTGCAGC, for which the sensor-assay potency score (higher = more potent) in assay [2] is -1.74.

With ATGACGATGACTGTGACCACGC, in assay [2], the sensor-assay potency score (higher = more potent) was -0.588.

For the sequence TTCTCTCCACGCACGGTCCCTT, in assay [2], the sensor-assay potency score (higher = more potent) was -1.08.

Regarding TTGGTCTTCTCGGCCACTGAGG, in assay [3], the sensor-assay potency score (higher = more potent) was -1.32.

Sequence TTTGATAGGTCCGTACACCTCA gave a sensor-assay potency score (higher = more potent) in [1] of 0.253.

With TTGTTCTCAATGGTCTTGGTGA, the sensor-assay potency score (higher = more potent) in [4] is -0.0384.

With TCTCCTCGTCCTCTGACTGGCT, in assay [2], the sensor-assay potency score (higher = more potent) was -0.606.

Consider TGGTCTTCTCAGCTGCTTCCGT, for which, in assay [3], the sensor-assay potency score (higher = more potent) is -1.23.

In [5], TTGACCTTCTCTTTTCAGCATC registered a sensor-assay potency score (higher = more potent) of -0.863.

Sequence TTTAATCTTCTCATAGTCCAGC displayed a sensor-assay potency score (higher = more potent) in assay [6] of 0.0208.

As to TTTCATATGAAATCACTTGGGT, the sensor-assay potency score (higher = more potent) in assay [6] was 0.204.

TTAACATCTTCCTTGTTGGGGG returned a sensor-assay potency score (higher = more potent) in assay [7] of 0.296.

In turn, TTGTCCAGCAGGATGTGTCCGG yielded a sensor-assay potency score (higher = more potent) in assay [7] of -0.554.

Turning to TTGGCGTCCACCACGTCCCAGT, the sensor-assay potency score (higher = more potent) in assay [7] was -1.07.

In turn, TTCTTTATCCACATCCACCCAA showed a sensor-assay potency score (higher = more potent) in assay [6] of -0.645.

Turning to TTCACCACCACCACTGTCCGGC, the sensor-assay potency score (higher = more potent) in assay [8] was 0.285.

For TTAATGACAATGTCTGAGTTGG, in assay [8], the sensor-assay potency score (higher = more potent) worked out at 0.105.

In turn, TTAACTGAATAATTCGACCCTA returned a sensor-assay potency score (higher = more potent) in assay [6] of 0.0839.

Turning to TCCGACTTGATGGTGAAGCGGC, the sensor-assay potency score (higher = more potent) in assay [9] was -0.784.

TTTATCTCCAACACCTGAGGGG yielded a sensor-assay potency score (higher = more potent) in assay [8] of 0.481.

In the case of TAGAGGACACAGGACTAGCAAG, the sensor-assay potency score (higher = more potent) in [8] is -1.62.

For TCTACTGGTTAACATCTTCCTT, the sensor-assay potency score (higher = more potent) in assay [7] was -0.575.

In assay [8], TCAACATCCACCTTAACTCGGC displayed a sensor-assay potency score (higher = more potent) of 0.0488.

On to AACTCTAGTAGATCCATCCAGG, for which the sensor-assay potency score (higher = more potent) in [8] was -0.807.

In assay [6], ATAATTACAGAAATTGTCCTAT registered a sensor-assay potency score (higher = more potent) of 0.475.

TTCGCAGTGCACGTTGTCCAGC: the sensor-assay potency score (higher = more potent) in [7] was -0.781.

TTGCTTGAATTGCACCACCTTC returned a sensor-assay potency score (higher = more potent) in assay [8] of -1.29.

Consider TGCTCTACTGGTTAACATCTTC, for which the sensor-assay potency score (higher = more potent) in assay [7] is -0.561.

For TTGACCAGACGTAGATGCCCGT, the sensor-assay potency score (higher = more potent) in assay [7] is -0.902.

In assay [7], TTCATCACACAGGACAGCCACA came in with a sensor-assay potency score (higher = more potent) of -1.36.

TAGACTCATAGTCATAGAGGGC yielded a sensor-assay potency score (higher = more potent) in [9] of -1.02.

For TAACTGAATAATTCGACCCTAT, in [6], the sensor-assay potency score (higher = more potent) is -0.071.

TGTCTGTCCTGTGCTGAGCGAG registered a sensor-assay potency score (higher = more potent) in assay [9] of -1.15.

TACACGTCCCTCGCATCGGTGG gave a sensor-assay potency score (higher = more potent) in [7] of -1.14.

In turn, TTTTCCATTCGGCAGTGTCGTA came in with a sensor-assay potency score (higher = more potent) in [7] of -1.69.

TGTTCTTCAACTTCAATCGTTT: the sensor-assay potency score (higher = more potent) in [8] is -0.243.

As to TATAGTATCCTCTTCATCCTCC, the sensor-assay potency score (higher = more potent) in [8] is 0.687.

In assay [6], AATCTTCTCATAGTCCAGCTGG registered a sensor-assay potency score (higher = more potent) of -0.573.
